# According to PubChem BioAssay (NCI):
# About 83,000 compounds went through this panel and 20% of them were active in at least one assay; those are over-represented in the sample as a whole.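 Plates (96-well) were seeded with cells, treated with compound at one concentration, and incubated for 48 hours before percent growth was determined.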 Unmarked numbers belong to inactive results. Active and inactive are the calls of the source. Rule for the calls: active = growth percent below 10; inactive = the rest.
# System: HL-60(TB) leukemia
# Test: NCI-60 one-dose screen, 48 h (100 = growth as untreated, 0 = no growth, -100 = all killed)
# Details: 10 µM unless noted
row,Compound,growth
1,Cc1ccc2c(c1)sc1nc(-c3c[nH]c4ccccc34)c(Nc3ccccc3)n12,97%
2,CCC(=C(c1ccc(OCCN(CC)CC)cc1)c1ccc(OCCN(CC)CC)cc1)c1ccc(Cl)cc1,-51.6% (active)
3,COc1ccc2[nH]cc(-c3nc(-c4c[nH]c5c(Cl)nccc45)cs3)c2c1,36%
4,CC1(O)CCCCCC1,92.7%
5,Cc1cc2nc3c(=O)[nH]c(=O)nc-3n(CC=O)c2cc1C,-55.8% (active)
6,CC(C)=CC/C=C(/C)[C@H]1CC[C@]2(C)[C@@H]1CC[C@@H]1[C@@]3(C)CCC(=O)NC(C)(C)[C@@H]3CC[C@]12C,-22.1% [100 µM] (active)
7,Cc1ccc(-c2nc3nc(-c4ccc(Br)cc4)nc(N4CCCNCC4)c3o2)cc1,-47.3% (active)
8,CC(=O)Oc1ccccc1C(=O)Nc1ncc([N+](=O)[O-])s1,-43.8% (active)
9,OC1(c2ccc(Cl)c(C(F)(F)F)c2)CCN(CCCC(c2ccc(F)cc2)c2ccc(F)cc2)CC1,-49.6% (active)
10,COc1ccc(Cn2cc(C(=O)N=Nc3c(O)[nH]c4c(C)cccc34)nn2)cc1,78.9%
11,O=C(Nc1ccccc1)C(CCCCN1C(=O)c2ccccc2C1=O)N1C(=O)c2ccccc2C1=O (centres undefined),104%
12,Cc1ccc(-c2nn(Cc3cn(-c4cc(C)nc5ccccc45)nn3)c3ncnc(N)c23)cc1,83.1%
13,Cc1nn(C)c2ncnc(Nc3ccccc3Br)c12,94.3%
14,C#C[C@]1(O)CC[C@H]2[C@@H]3CC=C4c5nc(N)sc5CC[C@]4(C)[C@H]3CC[C@@]21C,87.5%
